Screening data as filed in PubChem.
This is one part of a sample in which hits are shown more often than they occur.
Shiga inhibitor: A qHTS for Small Molecule Inhibitors of Shiga Toxin; Vero cells, Shiga toxin protein synthesis inhibition reporter; inhibition, % at 38.7 µM; actives 9.2% (n = 290,000); in the data active = inhibition mostly above about 28%, no sharp cut-off; inactive = mostly below about 43%; note: 0% is about no effect
TbPYK inhibitor: qHTS of Trypanosoma Brucei Inhibitors; AID 624173, 2012; actives 0.12% (n = 410,000); TbPYK enzyme, Kinase-Glo Plus ATP luminescence, 45 min; Potency, µM (highest dose often 76.8 µM), for inactives: top-dose activity, negative = inhibition, usual class: inhibitors; note: potency is the fitted concentration of half-maximal effect; % is set by controls: 0 for no effect and ±100 for the full control effect; nearly all actives have a fitted effect of over 50% in size
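In this concentration-response screen, enzyme-free wells defined baseline while DMSO plates tracked drift. Each reaction combined TbPYK, substrate, compound and 130 uM ADP for 45 min at room temperature. Kinase-Glo Plus luminescence gave the signal.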
LmPK inh: qHTS Assay for Inhibitors of Leishmania Mexicana Pyruvate Kinase (LmPK); AID 1721, 2009; Potency, µM (top dose mostly 57.5 µM), without a hit: at the top dose activity change, negative = inhibition, actives largely listed as inhibitors; Q27686; actives 0.37% (n = 290,000); purified LmPK, Kinase-Glo ATP luminescence, 1 h; note: potency is the fitted concentration of half-maximal effect; % is set by controls: 0 for no effect and ±100 for the full control effect
Target sequence (Q27686 whole entry, looked up): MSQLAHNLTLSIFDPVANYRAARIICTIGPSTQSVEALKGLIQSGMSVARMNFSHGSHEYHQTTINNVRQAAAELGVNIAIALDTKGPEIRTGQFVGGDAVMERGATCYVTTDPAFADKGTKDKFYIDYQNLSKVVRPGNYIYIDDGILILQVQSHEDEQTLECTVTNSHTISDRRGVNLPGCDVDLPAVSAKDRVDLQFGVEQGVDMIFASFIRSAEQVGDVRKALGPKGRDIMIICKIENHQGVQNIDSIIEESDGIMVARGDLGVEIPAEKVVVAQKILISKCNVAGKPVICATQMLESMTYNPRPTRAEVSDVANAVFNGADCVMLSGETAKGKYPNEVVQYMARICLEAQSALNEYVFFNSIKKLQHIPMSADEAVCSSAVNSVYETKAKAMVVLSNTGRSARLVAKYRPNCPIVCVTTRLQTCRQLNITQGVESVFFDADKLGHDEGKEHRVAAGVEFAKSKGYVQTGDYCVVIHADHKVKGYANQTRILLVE
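Screened at intermediate enzyme activity to detect both inhibitors and activators: LmPK at 0.1 nM, with a 0.5 nM enzyme column as activation reference. PEP 0.5 mM, ADP 0.1 mM; ATP detected by luminescence after 1 h.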
RE007 growth inh: qHTS Assay for Inhibitors of the HIV-1 protein Vpr | S. pombe RE007 Vpr strain, BacTiter-Glo ATP luminescence, 24 h | Potency, µM (titrated, usually from 92.2 µM), for inactives: at the top dose activity change, negative = less growth, actives largely listed as inhibitors | actives 0.21% (n = 360,000); active = well fitted falling curve with a large enough effect; inconclusive = small, poorly fitted or top-dose-only effect; inactive = no such curve, though single readings can be large or run the other way; note: potency is the fitted concentration of half-maximal effect; % is set by controls: 0 for no effect and ±100 for the full control effect; nearly all actives have a fitted effect of over 50% in size
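Fission yeast strain RE007, carrying one chromosomally integrated HIV-1 vpr copy, was seeded at OD 0.01 in PMG+AL medium with 23 nL pinned compound. After 24 h at 30 °C and 99% humidity, viability was read by BacTiter-Glo luminescence.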
Cycloheximide cs: Cycloheximide Counterscreen for Small Molecule Inhibitors of Shiga Toxin. cell reporter, cycloheximide protein synthesis inhibition counterscreen. max response, %. actives 12% (n = 300,000); in the data active = max response mostly above about 13%, no sharp cut-off; inactive = mostly below about 14%; note: read at 38.3 µM for the half of the compounds with a filed dose; 0% is about no effect
FBPA Giardia inh: qHTS Assay for Inhibitors of Fructose-1,6-bisphosphate Aldolase from Giardia Lamblia. purified Giardia FBPA. A8B2U2. actives 0.71% (n = 290,000). Potency, µM (doses to about 59.6 µM), for inactives: at the top dose activity, negative = inhibition, hits mostly inhibitors; note: potency is the fitted concentration of half-maximal effect; % is set by controls: 0 for no effect and ±100 for the full control effect; nearly all actives have a fitted effect of over 55% in size
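Giardia FBPA (40 nM reagent) was preincubated 10 min at RT with compound (up to 57.5 uM final), then substrate plus GAPDH/TPI/NAD/arsenate coupling system with diaphorase/resazurin was added; resorufin fluorescence (525/598 nm) was read after 20 min.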
* hit, by the source's call; ? = inconclusive; nt = not tested or not shown; [ ] = remark or other dose. Unless noted, calls come from the whole dose curve; as a rule, active = well fitted curve in the direction sought with a large enough effect; inconclusive = small, poorly fitted or top-dose-only effect, or another doubt; inactive = no such curve, though single readings can be large; an effect the other way counts as inactive or inconclusive.

SMILES | Shiga inhibitor | TbPYK inhibitor | LmPK inh | RE007 growth inh | Cycloheximide cs | FBPA Giardia inh
COc1ccccc1CN1CCCC2(CCN(C(=O)c3cccc(F)c3)CC2)C1 | nt | 13% | nt | nt | nt | 2%
Cc1cc(C)c(NC(=O)CSc2nncn3c2cc2oc(C)cc23)c(C)c1 | nt | -2% | nt | nt | nt | nt
CC1CCN(C(=O)CSc2nc3ccccc3[nH]2)CC1 | 66* | 4% | 2% | -16% | 59* | 1%
O=C(Nc1nc2ccc(S(=O)(=O)N3CCOCC3)cc2s1)c1cccs1 | 39* | -8% | 6% | 45% | 18* | 10%
CN(C)S(=O)(=O)N1CCC(Oc2cccc(C(=O)NC3CCOC3)c2)CC1 (stereo not given) | 23 | 5% | -1% | -14% | 15* | nt
COc1cc(C(=O)ON=C2C3CC4CC(C3)CC2C4)cc(OC)c1OC | -6 | -12% | 7% | -13% | -4 | 8%
COc1ccc(-c2nc3c(s2)CN(S(C)(=O)=O)CC3)cc1OC | 31 | -4% | 1% | -17% | 13 | 5%
CC(C)(C)C(=O)OC/C(N)=N/OC(=O)c1ccc(Cl)c(Cl)c1 | 29 | -1% | 7% | -29% | 20* | 0%
C=CCn1c(Cc2nc3ccc(Cl)cc3[nH]2)n[nH]c1=S | -10 | ? | 21% | 10% | 4 | 9%
O=[N+]([O-])c1ccc(Nc2nccc(Cl)n2)cc1 | nt | -4% | nt | 0% | nt | nt
Cc1cc(C)cc(NC(=O)Cn2c(=O)n(Cc3ccc4c(c3)OCO4)c(=O)c3oc4ccccc4c32)c1 | nt | -7% | nt | nt | nt | nt
O=C(c1cccc(COc2cccc3ccccc23)c1)N1CCCC1 | 47* | 2% | 1% | 6% | 40* | -10%
CCN(CC)Cc1c(C(=O)N/N=C/c2cccs2)nnn1-c1nonc1N | -5 | 5% | 2% | -10% | -8 | 15%
Cc1occc1C(=O)Nc1cccc([N+](=O)[O-])c1 | 17 | -19% | -11% | nt | -2 | 1%
Cc1ccc(C2Nc3ccccc3-c3nc4ccccc4n32)o1 (stereo not given) | 67* | -7% | -19% | -4% | 54* | -1%
Cc1cccc(CSc2nnc(-c3ccco3)n2C)c1 | 42 | 2% | -1% | -23% | 22* | 6%
Cc1cccc(NC(=O)N2CC=C(c3c[nH]c4ccccc34)CC2)c1C | nt | -2%[15.4 µM] | nt | nt | nt | nt
Cc1ccc(-n2c([C@@H]3C[C@H]3c3ccccc3)n[nH]c2=S)cc1 | 22 | ? | ? | 15% | 8 | 6%
CCc1ccc(Oc2cc(Cl)nc(N)n2)cc1 | 65* | -5% | -4% | -3% | 50* | 0%
CCN(C(=O)C1CCN(S(=O)(=O)c2ccc3c(c2)CCCN3C(=O)C2CCC2)CC1)c1cccc(C)c1 | nt | -2% | nt | nt | nt | nt
O=C(Nc1ccc2c(c1)OCCO2)c1coc2ccccc2c1=O | 60* | ? | 7.9µM* | -11% | 48* | -10%
O=C1C2C3C=CC(C3)C2C(=O)N1c1ccc(-c2nc3ccccc3o2)cc1 (stereo not given) | 110 | 2% | -9% | 2% | 29* | -5%
Cc1ccc(CSc2nnc(SCC(=O)N/N=C/c3ccc(C(=O)O)cc3)s2)cc1 | 37 | 0% | -2% | -10% | 13* | 15%
Cc1cccc(N2CCN(C(=O)C3CCCN(S(=O)(=O)c4ccc(Br)s4)C3)CC2)c1C (stereo not given) | nt | -6% | nt | nt | nt | nt
Cc1cccc(/C=N/NC(=O)c2cc(Br)ccc2O)n1 | 48* | 5% | 3% | -7% | 32* | ?
SMILES | Shiga inhibitor | TbPYK inhibitor | LmPK inh | RE007 growth inh | Cycloheximide cs | FBPA Giardia inh
Cc1ccc(C(=O)CCS(=O)(=O)c2ccc(Br)cc2)cc1 | -1 | 2% | -8% | 9% | -3 | -3%
O=C(Nc1ccccc1)Nc1ccc2ocnc2c1 | 67* | -1% | -23% | 6% | 42* | -21%
CCCc1cc(C(=O)Nc2cc(Cl)ccc2O)no1 | 92* | -2% | -7% | -5% | 31* | 8%
CCN1C(=O)c2ccccc2Sc2ccc(NC(=O)c3ccc(C#N)cc3)cc21 | nt | 3% | nt | nt | nt | nt
COc1cccc(-c2nccc(NCCc3c[nH]c4ccc(OC)cc34)n2)c1 | nt | nt | nt | nt | nt | -21%
Cc1ccc(-c2nc(CN3CCN(C(=O)C4CCCO4)CC3)cs2)cc1 (stereo not given) | 2 | -6% | 1% | -23% | 14* | nt
O=C(/C=C/c1ccccc1Cl)Nc1cccc(S(=O)(=O)NC2=NCCCCC2)c1 | 65* | -7% | 0% | 25% | 23* | -1%
CN(C)c1ccc(N2C(=NC(=O)COc3ccccc3)SC3CS(=O)(=O)CC32)cc1 (stereo not given) | 46* | -8% | -11% | -6% | 25* | nt
O=C(COc1ccccc1C(=O)c1cnn(-c2ccccc2)c1)Nc1ccc2ccccc2c1 | 20 | -4% | -2% | -12% | 57* | 0%
N#Cc1ccc(/C=N/NC(=O)c2ccccc2F)cc1 | 13 | 7% | -5% | 13% | 12 | 0%
COc1ccc(OC)c(S(=O)(=O)NC(C)c2cnn(-c3ccccn3)c2C)c1 (stereo not given) | -25 | -11% | -8% | -13% | -1 | nt
Cc1ccc(NC(=O)Nc2cc(S(C)(=O)=O)ccc2Cl)cc1 | 78* | -2% | -1% | -2% | 36* | -26%
O=C(Cn1cnc2ccccc2c1=O)c1ccc(Br)cc1 | 45* | 3% | 5% | 18% | 28* | 0%
Cc1c(C(=O)Nc2ccc(F)cc2F)oc2ccc3c(c12)C(=O)CC(C)(C)O3 | nt | -2% | nt | nt | nt | nt
COc1ccc(Br)cc1CNC(=O)c1cc(=O)[nH]c2ccc(S(=O)(=O)N3CCCCC3C)cc12 (stereo not given) | nt | 1% | nt | nt | nt | nt
CC(=O)c1sc2nsc(SCCN3CCCCC3)c2c1N | 43 | -14% | -3% | -21% | 29* | -4%
CCn1ncc(Br)c1C(=O)Nc1ccc2c(c1)OCCO2 | 99* | 5% | -16% | -24% | 70* | 2%
CC1(CC(=O)N/N=C/c2ccc(-c3ccc(Cl)cc3)o2)OCCO1 | 13 | -4% | -1% | 10% | 15* | -2%
CC(=O)Nc1sc(N/N=C/c2ccc(N(C)C)cc2)nc1-c1ccc(C)cc1 | 58* | -7% | -15% | 9% | 25* | -17%
O=C(N/N=C/c1ccccc1OCc1ccccc1)c1cccnc1 | 8 | 3% | 0% | -14% | 13* | 2%
O=C(OCC(=O)N1CCc2ccccc21)c1c2c(nc3ccccc13)CCCC2 | 62* | -8% | 6% | -16% | 34* | -2%
Cn1cccc1C(=O)N1CCC[C@@]2(CCN(C(c3ccccc3)c3ccccc3)C2)C1 | nt | -4% | nt | nt | nt | 4%
